For 9 compounds, outcome and AC50 results are on record in PubChem BioAssay (EPA / NIEHS).

A short description of assay [1]: ATG_TGFb_CIS: Attagene CIS-FACTORIAL HepG2 Assay for human Transforming Growth Factor (TGF) (AID 2282967). Particulars: HepG2 Attagene CIS TGFb reporter, mRNA transcription; actives raise or lower the signal. In outline:
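Transcript-level reporter readout: HepG2 transfectants, 24 h exposure, RNA to cDNA, reporter-specific PCR, fluorescent primer extension, capillary sizing against ROX standards. Gain- or loss-of-signal relative to DMSO.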

Assay [2] in a line: ATG_VDRE_CIS: Attagene CIS-FACTORIAL HepG2 Assay for human Vitamin D Receptor Element (VDRE) (AID 2282968). Particulars: HepG2 VDRE cis-reporter transcription, actives raise or lower the signal. In short, it runs like this: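 RT-PCR/CE readout of reporter mRNA; HepG2, transient transfection, 24 h dosing; DMSO baseline; bidirectional analysis.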
Assay [3] concerns the target X-box-binding protein 1 (Homo sapiens) (UniProt P17861). The experiment in a line: ATG_Xbp1_CIS: Attagene CIS-FACTORIAL HepG2 Assay for human X-box Binding Protein 1 (XBP1) (AID 2282972). Particulars: HepG2 XBP1 cis-element reporter, Attagene multiplex; actives raise or lower the signal. In short, it runs like this: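 Fluorescence-labelled cDNA fragments from reporter transcripts, separated by capillary electrophoresis, give the signal. Source: HepG2 cells transfected with promoter-driven reporter units, harvested 24 h post-dose. DMSO served as reference for bidirectional curve fitting.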

Assay [4] has as its target Glucocorticoid receptor (Homo sapiens) (UniProt P04150). The experiment in a line: ATG_GR_TRANS: Attagene TRANS-FACTORIAL HepG2 Assay for human Glucocorticoid Receptor (GR) (AID 2282978; active = hit-call score of the fitted dose curve at least 0.9, where 1 is the maximum;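 note: activators score as hits since higher reporter transcript over DMSO is fitted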). Particulars: HepG2 Attagene TRANS GR reporter, mRNA transcription. In short, it runs like this: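 In this trans-factorial format, exogenous NR-GAL4 chimeric proteins in transfected HepG2 cells regulate GAL4-UAS reporter transcription. After 24 h treatment, reporter mRNA induction relative to DMSO is read by RT-PCR and capillary electrophoresis.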

Assay [5] concerns the target Bile acid receptor (Homo sapiens) (UniProt Q96RI1). The experiment in a line: ATG_FXR_TRANS: Attagene TRANS-FACTORIAL HepG2 Assay for Farnesoid X Receptor (FXR) (AID 2282979; active = hit-call score of the fitted dose curve at least 0.9, where 1 is the maximum;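 note: hits raise reporter mRNA above DMSO so AC50 marks FXR activation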). Particulars: HepG2 Attagene TRANS FXR-GAL4 reporter transcription. In outline:
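Read-out: fluorescent reporter transcripts quantified by capillary electrophoresis after RT-PCR of total RNA. Source cells were HepG2 transiently carrying chimeric NR-GAL4 plus GAL4-UAS reporter units, dosed 24 h. Activity fitted upward relative to DMSO baseline.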

Assay [6] can be described thus: ATG_M_06_TRANS: Attagene TRANS-FACTORIAL HepG2 Assay for M06 Transcription Factor (Internal Marker) (AID 2282983; active = hit-call score of the fitted dose curve at least 0.9, where 1 is the maximum). Particulars: HepG2 Attagene TRANS M06 internal marker reporter. In outline:
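After a 24 h chemical treatment of transfected HepG2, RNA underwent DNase I treatment, reverse transcription and reporter-specific PCR; labelled, HpaI-digested products were sized by capillary electrophoresis. Signal increase relative to DMSO defined activity.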

For assay [7], the target named is Transcriptional activator Myb (Homo sapiens) (UniProt P10242). The experiment in a line: ATG_Myb_CIS: Attagene CIS-FACTORIAL HepG2 Assay for human Myeloblastosis (Myb) Proto-Oncogene Transcription Factor (AID 2282986). Particulars: HepG2 Attagene CIS-FACTORIAL Myb reporter transcription; actives raise or lower the signal. In outline: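 Steps: transfect HepG2 with cis-regulated reporter units; dose with chemical for 24 h; isolate RNA, reverse-transcribe, PCR-amplify and FAM-label reporter sequences; digest with HpaI; resolve by capillary electrophoresis. Activity fitted in both directions relative to DMSO.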
Transcriptional activator Myb (Homo sapiens), sequence (P10242 whole entry, looked up): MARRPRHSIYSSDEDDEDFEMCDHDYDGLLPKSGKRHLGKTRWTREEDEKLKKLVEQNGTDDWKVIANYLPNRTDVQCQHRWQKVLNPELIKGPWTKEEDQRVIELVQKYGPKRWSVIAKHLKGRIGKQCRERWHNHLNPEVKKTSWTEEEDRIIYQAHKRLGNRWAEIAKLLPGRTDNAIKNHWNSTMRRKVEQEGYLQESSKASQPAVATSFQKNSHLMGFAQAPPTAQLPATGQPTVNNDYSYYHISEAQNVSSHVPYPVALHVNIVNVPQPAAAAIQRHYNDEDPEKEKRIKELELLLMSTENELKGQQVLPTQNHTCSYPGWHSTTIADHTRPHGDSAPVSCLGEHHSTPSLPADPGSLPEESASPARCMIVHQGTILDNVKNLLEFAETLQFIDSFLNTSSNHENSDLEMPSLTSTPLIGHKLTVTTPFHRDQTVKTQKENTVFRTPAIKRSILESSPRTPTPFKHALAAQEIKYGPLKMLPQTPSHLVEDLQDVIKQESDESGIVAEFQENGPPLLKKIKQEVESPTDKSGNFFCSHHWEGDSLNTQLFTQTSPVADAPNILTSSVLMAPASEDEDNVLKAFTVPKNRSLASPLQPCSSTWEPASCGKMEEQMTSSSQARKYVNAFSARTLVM

The target of assay [8] is Nuclear respiratory factor 1 (Homo sapiens) (UniProt Q16656). Description: ATG_NRF1_CIS: Attagene CIS-FACTORIAL HepG2 Assay for human Nuclear Respiratory Factor 1 (NRF1) Orphan Gene (AID 2282987). The conditions noted are these: HepG2 NRF1 cis-element reporter, Attagene multiplex; actives raise or lower the signal. In short, it runs like this:
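Fluorescence intensity of labelled reporter cDNA fragments, resolved by capillary electrophoresis, served as readout for NRF1 cis-element activity. Transiently transfected HepG2 cells were dosed for 24 hours; activity in either direction was fitted against DMSO negative control.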

The nature of assay [9]: ATG_NFI_CIS: Attagene CIS-FACTORIAL HepG2 Assay for human Nuclear Factor I (NFI) (AID 2282989). Particulars: HepG2 cis-regulatory reporter, NFI response element transcription; actives raise or lower the signal. In short, it runs like this: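 After transient transfection of HepG2 with cis-promoter reporter constructs and 24 h dosing, RNA is reverse-transcribed, amplified, 6-FAM end-labelled and HpaI-digested before capillary analysis. Bidirectional curve fitting against DMSO.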

The target of assay [10] is Steroid hormone receptor ERR1 (Homo sapiens) (UniProt P11474). Description: ATG_ERRa_TRANS: Attagene TRANS-FACTORIAL HepG2 Assay for human Estrogen-Related Receptor alpha (ERRa) (AID 2282971; active = hit-call score of the fitted dose curve at least 0.9, where 1 is the maximum). The conditions noted are these: HepG2 Attagene TRANS reporter, ERRa transactivation. In outline:
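Transfected HepG2, 24 h dosing, ERRa-Gal4 chimera driving GAL4-UAS reporter. Readout: reporter mRNA via RT-PCR plus capillary electrophoresis (fluorescence). Positive direction vs DMSO control.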

Assay [11] is described as follows: ATG_M_32_TRANS: Attagene TRANS-FACTORIAL HepG2 Assay for M32 Transcription Factor (Internal Marker) (AID 2282984; active = hit-call score of the fitted dose curve at least 0.9, where 1 is the maximum;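 note: transcript level of a background control reporter unit measured by RT-PCR and capillary electrophoresis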). The conditions noted are these: HepG2 Attagene TRANS M32 internal marker reporter. In outline:
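Human hepatoma HepG2, transient MRTU transfection, 24 h treatment. RNA → RT-PCR → fluorescent primer extension → HpaI digest (2 h, 37 C) → CE. Positive-direction fit vs DMSO.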

Assay [12] addresses Estrogen receptor (Homo sapiens) (UniProt P03372). Description: ATG_ERa_TRANS: Attagene TRANS-FACTORIAL HepG2 Assay for human Estrogen Receptor alpha (ERa) (AID 2282970; active = hit-call score of the fitted dose curve at least 0.9, where 1 is the maximum). Particulars: HepG2 Attagene TRANS ERa GAL4 reporter, mRNA. In outline:
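After 24 h of compound treatment, RNA from HepG2 cells bearing transfected GAL4-UAS reporter constructs is converted to cDNA, amplified and fluorescently labelled. Capillary electrophoresis resolves the ERa-linked reporter; DMSO serves as negative control.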

Assay [13] addresses Estrogen-related receptor gamma (Homo sapiens) (UniProt P62508). Description: ATG_ERRg_TRANS: Attagene TRANS-FACTORIAL HepG2 Assay for human Estrogen-Related Receptor gamma (ERRg) (AID 2282977; active = hit-call score of the fitted dose curve at least 0.9, where 1 is the maximum;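 note: hits increase reporter signal over DMSO so potencies reflect activators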). Particulars: HepG2 Attagene TRANS reporter, ERRg transactivation. In outline:
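Transfect HepG2 with multiple GAL4-UAS reporter transcription units; dose chemicals 24 h; isolate RNA, reverse-transcribe with oligo(dT), PCR-amplify, label with 6-FAM, digest with HpaI; size fragments by capillary electrophoresis. DMSO serves as negative control.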

The target in assay [14] is Nuclear receptor subfamily 4 group A member 2 (Homo sapiens) (UniProt P43354). Description: ATG_NURR1_TRANS: Attagene TRANS-FACTORIAL HepG2 Assay for human Nuclear Receptor Related Protein 1 (NURR1) (AID 2282985; active = hit-call score of the fitted dose curve at least 0.9, where 1 is the maximum). Particulars: HepG2 Attagene TRANS reporter, mRNA readout. In short, it runs like this:
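After 24 h chemical dosing, total RNA from transiently transfected HepG2 cells was reverse-transcribed and reporter cDNA PCR-amplified, FAM-labelled and analysed by capillary electrophoresis. Activity fitted in positive direction, DMSO as negative control.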

Assay [15] in a line: ATG_M_19_TRANS: Attagene TRANS-FACTORIAL HepG2 Assay for M19 Transcription Factor (Internal Marker) (AID 2282974; active = hit-call score of the fitted dose curve at least 0.9, where 1 is the maximum). The conditions noted are these: HepG2 Attagene TRANS-FACTORIAL M19 internal marker reporter. In short, it runs like this:
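Cells: human HepG2, transiently transfected with multiplexed reporter transcription units. Exposure: 24 h. Detection: RT-PCR of reporter mRNA with capillary electrophoresis. Analysis: gain-of-signal vs DMSO.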

Assay [16] in a line: ATG_GAL4_TRANS: Attagene TRANS-FACTORIAL HepG2 Assay for GAL4 (Internal Marker) (AID 2282976; active = hit-call score of the fitted dose curve at least 0.9, where 1 is the maximum). The conditions noted are these: HepG2 Attagene TRANS GAL4 internal marker reporter. In outline:
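RT-PCR/capillary electrophoresis readout of reporter mRNA. HepG2, transient MRTU transfection (GAL4-UAS reporters), 24 h compound exposure. Background-control endpoint, positive direction vs DMSO baseline.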

Assay [17] addresses Oxysterols receptor LXR-beta (Homo sapiens) (UniProt P55055). Description: ATG_LXRb_TRANS: Attagene TRANS-FACTORIAL HepG2 Assay for human Liver X Receptor beta (LXRb) (AID 2282981; active = hit-call score of the fitted dose curve at least 0.9, where 1 is the maximum). Particulars: HepG2 Attagene TRANS GAL4-LXRb reporter, mRNA. In short, it runs like this:
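In this TRANS format, exogenous chimeric NR-Gal4 protein activity, not endogenous factors, drives reporter expression in transfected human HepG2 cells. Exposure lasted 24 h; reporter mRNA was read by fluorescent capillary electrophoresis.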

Assay [18] addresses Hepatocyte nuclear factor 4-alpha (Homo sapiens) (UniProt P41235). Description: ATG_HNF4a_TRANS: Attagene TRANS-FACTORIAL HepG2 Assay for human Hepatocyte Nuclear Factor 4 alpha (HNF4a) (AID 2282982; active = hit-call score of the fitted dose curve at least 0.9, where 1 is the maximum). Particulars: HepG2 HNF4a transactivation reporter, mRNA readout. In outline: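 Cells used were human HepG2, transiently carrying GAL4-UAS reporter units read out against exogenous NR-GAL4 chimeras. Reporter transcript levels after 24 h dosing were quantified by fluorescent RT-PCR and capillary electrophoresis.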

For assay [19], the target named is Oxysterols receptor LXR-alpha (Homo sapiens) (UniProt Q13133). Description: ATG_LXRa_TRANS: Attagene TRANS-FACTORIAL HepG2 Assay for human Liver X Receptor alpha (LXRa) (AID 2282980; active = hit-call score of the fitted dose curve at least 0.9, where 1 is the maximum). Particulars: HepG2 Attagene TRANS reporter, LXRa transactivation. In outline:
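Read-out: reporter transcript levels by RT-PCR plus capillary electrophoresis, fluorescence intensity. Transiently transfected HepG2, exogenous NR-GAL4 chimera, GAL4-UAS reporters; 24 h compound exposure. Activity = increase over DMSO negative control.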

SMILES strings stand for the structures. Records with an inconclusive call do not appear. Calls of active or inactive are those of the source. Rule for the calls, unless noted: active = hit-call score of the fitted dose curve at least 0.9, where 1 is the maximum; inactive = score below 0.9.

Nuclear respiratory factor 1 (Homo sapiens), sequence (Q16656 whole entry, looked up, the tested form may be a part): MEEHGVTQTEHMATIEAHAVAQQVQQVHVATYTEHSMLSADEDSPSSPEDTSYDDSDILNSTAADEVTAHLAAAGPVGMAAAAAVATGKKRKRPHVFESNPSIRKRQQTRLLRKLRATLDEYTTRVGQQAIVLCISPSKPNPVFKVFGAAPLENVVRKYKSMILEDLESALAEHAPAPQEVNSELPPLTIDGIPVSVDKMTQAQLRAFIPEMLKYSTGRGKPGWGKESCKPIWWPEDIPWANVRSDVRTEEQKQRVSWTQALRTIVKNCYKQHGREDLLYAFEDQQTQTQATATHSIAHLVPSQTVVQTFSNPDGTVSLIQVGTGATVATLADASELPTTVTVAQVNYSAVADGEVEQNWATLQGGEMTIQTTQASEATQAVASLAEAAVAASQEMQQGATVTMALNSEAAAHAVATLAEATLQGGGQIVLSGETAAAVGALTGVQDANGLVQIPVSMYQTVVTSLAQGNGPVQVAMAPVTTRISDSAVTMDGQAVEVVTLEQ
Glucocorticoid receptor (Homo sapiens), sequence (P04150 whole entry, looked up, the tested form may be a part): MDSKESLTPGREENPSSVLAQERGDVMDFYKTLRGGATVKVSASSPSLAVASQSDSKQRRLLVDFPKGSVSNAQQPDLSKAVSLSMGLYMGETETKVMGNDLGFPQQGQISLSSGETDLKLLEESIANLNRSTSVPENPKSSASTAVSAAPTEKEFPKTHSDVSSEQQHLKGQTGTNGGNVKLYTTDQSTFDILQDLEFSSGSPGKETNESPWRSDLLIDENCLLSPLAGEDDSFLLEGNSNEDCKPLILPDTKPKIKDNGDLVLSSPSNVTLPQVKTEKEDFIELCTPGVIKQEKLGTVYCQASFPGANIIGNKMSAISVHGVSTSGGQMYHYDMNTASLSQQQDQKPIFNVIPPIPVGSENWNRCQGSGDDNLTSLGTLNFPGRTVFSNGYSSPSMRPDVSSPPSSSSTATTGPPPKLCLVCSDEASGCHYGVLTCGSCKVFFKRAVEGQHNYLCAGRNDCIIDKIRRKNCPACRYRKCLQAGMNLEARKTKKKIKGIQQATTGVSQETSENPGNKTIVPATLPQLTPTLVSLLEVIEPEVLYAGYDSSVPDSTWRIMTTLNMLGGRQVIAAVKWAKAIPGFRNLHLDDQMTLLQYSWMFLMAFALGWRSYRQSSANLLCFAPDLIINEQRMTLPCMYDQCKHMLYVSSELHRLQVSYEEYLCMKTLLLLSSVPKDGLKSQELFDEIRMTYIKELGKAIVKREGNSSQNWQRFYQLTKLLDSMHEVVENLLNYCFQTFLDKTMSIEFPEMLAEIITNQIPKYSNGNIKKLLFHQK
Bile acid receptor (Homo sapiens), sequence (Q96RI1 whole entry, looked up, the tested form may be a part): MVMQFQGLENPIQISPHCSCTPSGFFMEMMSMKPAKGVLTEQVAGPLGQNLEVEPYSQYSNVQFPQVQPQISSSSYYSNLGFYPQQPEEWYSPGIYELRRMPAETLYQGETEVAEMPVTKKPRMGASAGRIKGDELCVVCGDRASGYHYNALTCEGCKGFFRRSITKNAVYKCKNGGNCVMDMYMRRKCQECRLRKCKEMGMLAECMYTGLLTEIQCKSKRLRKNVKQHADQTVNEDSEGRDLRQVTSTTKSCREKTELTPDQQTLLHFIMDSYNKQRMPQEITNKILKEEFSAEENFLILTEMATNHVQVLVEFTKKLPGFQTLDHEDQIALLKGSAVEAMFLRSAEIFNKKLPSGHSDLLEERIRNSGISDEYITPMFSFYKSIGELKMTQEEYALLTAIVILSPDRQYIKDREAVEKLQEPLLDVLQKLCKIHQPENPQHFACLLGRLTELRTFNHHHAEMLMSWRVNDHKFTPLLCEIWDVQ
X-box-binding protein 1 (Homo sapiens), sequence (P17861 whole entry, looked up, the tested form may be a part): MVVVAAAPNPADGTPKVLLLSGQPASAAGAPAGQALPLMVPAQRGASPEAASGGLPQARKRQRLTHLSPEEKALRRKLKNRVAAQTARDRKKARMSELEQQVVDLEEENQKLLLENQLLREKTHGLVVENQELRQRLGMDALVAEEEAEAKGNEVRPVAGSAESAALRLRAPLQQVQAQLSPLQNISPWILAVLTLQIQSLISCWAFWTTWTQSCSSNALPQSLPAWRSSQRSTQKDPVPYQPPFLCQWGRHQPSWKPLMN
Estrogen receptor (Homo sapiens), sequence (P03372 whole entry, looked up, the tested form may be a part): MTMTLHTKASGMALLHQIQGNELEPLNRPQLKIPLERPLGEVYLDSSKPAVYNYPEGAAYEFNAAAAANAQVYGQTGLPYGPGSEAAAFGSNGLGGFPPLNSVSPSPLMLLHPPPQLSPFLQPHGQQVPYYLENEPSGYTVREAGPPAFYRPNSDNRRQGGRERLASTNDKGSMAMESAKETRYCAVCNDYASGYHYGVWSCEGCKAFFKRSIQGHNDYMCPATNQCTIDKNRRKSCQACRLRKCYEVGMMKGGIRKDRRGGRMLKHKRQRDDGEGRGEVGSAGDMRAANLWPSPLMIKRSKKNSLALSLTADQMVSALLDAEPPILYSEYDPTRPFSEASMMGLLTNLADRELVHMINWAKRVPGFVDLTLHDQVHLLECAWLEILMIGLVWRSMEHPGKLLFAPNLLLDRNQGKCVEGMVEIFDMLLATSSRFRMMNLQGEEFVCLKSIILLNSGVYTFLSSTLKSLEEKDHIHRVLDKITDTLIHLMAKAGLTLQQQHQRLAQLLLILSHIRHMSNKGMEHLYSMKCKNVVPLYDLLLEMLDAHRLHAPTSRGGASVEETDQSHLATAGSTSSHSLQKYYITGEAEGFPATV
Nuclear receptor subfamily 4 group A member 2 (Homo sapiens), sequence (P43354 whole entry, looked up): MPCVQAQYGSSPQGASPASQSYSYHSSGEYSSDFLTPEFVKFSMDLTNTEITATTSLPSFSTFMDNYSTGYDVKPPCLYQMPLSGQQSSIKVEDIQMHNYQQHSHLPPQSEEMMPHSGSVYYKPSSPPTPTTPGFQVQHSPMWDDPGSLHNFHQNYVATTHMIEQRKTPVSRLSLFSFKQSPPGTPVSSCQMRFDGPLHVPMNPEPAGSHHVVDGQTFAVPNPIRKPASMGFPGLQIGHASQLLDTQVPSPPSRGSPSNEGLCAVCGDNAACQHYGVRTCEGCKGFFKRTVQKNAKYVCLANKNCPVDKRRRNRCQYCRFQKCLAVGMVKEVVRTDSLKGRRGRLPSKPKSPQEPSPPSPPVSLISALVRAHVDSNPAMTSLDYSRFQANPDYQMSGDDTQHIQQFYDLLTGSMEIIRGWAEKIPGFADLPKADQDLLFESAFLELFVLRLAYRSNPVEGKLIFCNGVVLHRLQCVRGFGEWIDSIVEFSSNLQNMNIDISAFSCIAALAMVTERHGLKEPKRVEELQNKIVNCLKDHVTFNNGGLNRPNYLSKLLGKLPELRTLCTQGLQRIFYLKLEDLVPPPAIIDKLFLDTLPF
Hepatocyte nuclear factor 4-alpha (Homo sapiens), sequence (P41235 whole entry, looked up, the tested form may be a part): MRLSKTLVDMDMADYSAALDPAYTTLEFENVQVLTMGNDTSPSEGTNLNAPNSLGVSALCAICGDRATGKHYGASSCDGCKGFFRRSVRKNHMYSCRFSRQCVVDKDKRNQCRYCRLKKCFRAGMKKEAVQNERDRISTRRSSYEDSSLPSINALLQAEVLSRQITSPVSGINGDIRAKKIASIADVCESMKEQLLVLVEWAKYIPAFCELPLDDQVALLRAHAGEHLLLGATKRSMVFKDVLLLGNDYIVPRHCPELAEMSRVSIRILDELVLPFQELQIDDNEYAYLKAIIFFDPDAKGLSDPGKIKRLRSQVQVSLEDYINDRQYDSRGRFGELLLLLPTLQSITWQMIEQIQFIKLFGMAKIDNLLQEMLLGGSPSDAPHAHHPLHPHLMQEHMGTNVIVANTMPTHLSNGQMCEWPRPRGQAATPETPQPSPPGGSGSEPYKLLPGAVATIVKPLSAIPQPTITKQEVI
Estrogen-related receptor gamma (Homo sapiens), sequence (P62508 whole entry, looked up, the tested form may be a part): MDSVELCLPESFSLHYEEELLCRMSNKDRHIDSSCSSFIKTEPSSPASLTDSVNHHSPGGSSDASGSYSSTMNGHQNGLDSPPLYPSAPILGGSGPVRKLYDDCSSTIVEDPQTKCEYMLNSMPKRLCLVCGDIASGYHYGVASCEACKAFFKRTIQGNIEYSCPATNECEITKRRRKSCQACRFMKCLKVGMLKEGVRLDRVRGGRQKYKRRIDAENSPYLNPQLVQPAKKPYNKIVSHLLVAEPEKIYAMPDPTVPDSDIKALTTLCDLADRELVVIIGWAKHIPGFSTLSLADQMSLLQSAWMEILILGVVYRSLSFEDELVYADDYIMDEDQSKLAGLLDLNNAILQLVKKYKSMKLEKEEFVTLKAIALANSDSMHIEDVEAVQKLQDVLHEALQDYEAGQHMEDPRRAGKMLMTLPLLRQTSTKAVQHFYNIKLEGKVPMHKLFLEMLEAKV

Regarding `COC(=O)CSc1cc(N=c2sc(=O)n3n2CCCC3)c(F)cc1Cl`, the result in assay [1], in [2], in assay [3], in assay [4], in assay [5] and in assay [6] was inactive. The compound was called inactive in assay [7], in assay [8] and in assay [9].

For the compound `CCNc1nc(N)nc(Cl)n1`, the call in assay [1], in assay [2], in assay [10], in assay [3], in assay [6] and in [11] was inactive. Moreover, the compound was called inactive in assay [7], in assay [8] and in assay [9].

In the case of `CCSC(=O)N(CC(C)C)CC(C)C`, the compound was called inactive in [1], in assay [2], in [12], in [3], in assay [13] and in [4]. In addition, the result in assay [6], in assay [11], in assay [14], in assay [7], in assay [8] and in assay [9] was inactive.

For the compound `CSC(=O)c1cccc2nnsc12`, the call in [1], in [2], in assay [3], in assay [15], in assay [16] and in [4] was inactive. Besides, the outcome in assay [17], in [6], in assay [11], in assay [14], in [7] and in [8] was inactive. For the same compound, the compound was called inactive in [9].

Regarding `CCCCOC(=O)C(C)Oc1ccc(Oc2ccc(C(F)(F)F)cn2)cc1` (configuration not stated), the outcome in [1], in [2], in assay [12], in [3], in assay [15] and in assay [18] was inactive. Besides, the compound was classed as inactive in [11], in assay [14], in assay [7], in assay [8] and in assay [9].

With `CCCOC(=O)c1ccc(C(=O)OCCC)nc1`, the result in assay [1], in assay [2], in assay [12], in assay [3], in [4] and in [5] was inactive. The outcome in [18], in [6], in assay [11], in [14], in assay [7] and in [8] was inactive. Also, in [9], the result was inactive.

`CC(C)(C)[C@@H](O)[C@@H](Cc1ccc(Cl)cc1)n1cncn1`: the outcome in assay [1], in assay [3], in [18], in [6], in assay [7] and in [8] was inactive. In addition, the result in assay [9] was inactive. Also, in assay [2], the concentration at half-maximal activity (AC50) was 14 µM (active).

Turning to `COC(=O)c1c(Cl)nn(C)c1S(=O)(=O)NC(=O)Nc1nc(OC)cc(OC)n1`, the result in assay [1], in assay [2], in [12], in [3], in assay [13] and in [4] was inactive. Also, the outcome in assay [5], in assay [19], in assay [18], in assay [6], in [11] and in assay [7] was inactive. Further, the call in assay [8] and in [9] was inactive.

`CCCOC(=O)NCCCN(C)C`: the call in [1], in [2], in assay [3], in [15], in [14] and in assay [7] was inactive. For the same compound, the result in [8] and in assay [9] was inactive.

For orientation: AC50 means the concentration giving half of the maximal activity seen.
